The record followed here is PubChem BioAssay AID2283336 (EPA ToxCast).

Each structure is given as a SMILES string. Records with an inconclusive call do not appear. Active and inactive are the calls of the source. How the source made its calls: active means hit-call score of the fitted dose curve at least 0.9, where 1 is the maximum; inconclusive means response in the unintended direction; inactive means score below 0.9.

By AC50 is commonly meant the concentration at which the activity in the assay is half-maximal.

For the assay, the target named is Kcnn1 (gene 54261) (UniProt P70606). The assay can be described thus: NVS_IC_rKCaCh: NovaScreen (NVS) Ion Channel Assay for Potassium Channel, Ca2+ Act., VI (KCaCh). Put shortly: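 Filter-based scintillation counting of radioligand bound to rat forebrain membrane preparations, measured 1 h after compound addition. Primary screen used 25 uM in duplicate, with concentration-response follow-up; signal decrease relative to DMSO marks activity.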
Kcnn1 (gene 54261), sequence (P70606 whole entry, looked up): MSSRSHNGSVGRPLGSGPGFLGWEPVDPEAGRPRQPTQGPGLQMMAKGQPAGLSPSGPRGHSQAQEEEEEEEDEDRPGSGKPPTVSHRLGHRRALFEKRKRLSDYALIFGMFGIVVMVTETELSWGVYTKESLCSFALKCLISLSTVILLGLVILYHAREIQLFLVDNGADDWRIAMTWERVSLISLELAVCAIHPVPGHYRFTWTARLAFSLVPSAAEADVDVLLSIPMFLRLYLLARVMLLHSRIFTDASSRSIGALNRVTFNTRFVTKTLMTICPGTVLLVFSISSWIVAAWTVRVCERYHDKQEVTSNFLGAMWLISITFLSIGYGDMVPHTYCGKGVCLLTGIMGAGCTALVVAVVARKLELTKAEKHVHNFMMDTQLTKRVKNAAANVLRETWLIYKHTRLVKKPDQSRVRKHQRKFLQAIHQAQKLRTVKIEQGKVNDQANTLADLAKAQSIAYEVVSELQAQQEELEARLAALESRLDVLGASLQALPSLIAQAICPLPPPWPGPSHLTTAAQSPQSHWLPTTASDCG

With `CN(C)c1ccc(C(=C2C=CC(=[N+](C)C)C=C2)c2ccc(N(C)C)cc2)cc1`, the AC50 was 16.5 µM (active).
